# The list is not random: actives were taken first. Their share in the collection is about 7.9%.
# NOMO-1 viab = STK33 inhibitor candidate reducing NOMO-1 cell viability. 37,000 tested, 7.5% active. inhibition, % (test concentration not listed). AID 2330. NOMO-1 AML viability, CellTiter-Glo luminescence, 72 h; in the data active = inhibition above about 80%; inconclusive = no clear call, values can overlap the other calls
# Shh pathway inh = Sonic Hedgehog pathway inhibition; Shh-LIGHT2 Gli-luciferase reporter, 30 h; inhibition, % (test concentration not listed); 22,000 tested, 2.1% active; AID 2313;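 active = mean inhibition across valid replicates above about 65%, limit read from the data; inconclusive = mean under the limit, yet half or more replicates past it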;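 also: pathway switched on by Shh-conditioned medium diluted 1 in 25 in low serum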
# MITF inh = blocks MITF activity | TRPM1 promoter luciferase, luminescence, 24 h | inhibition, % (no concentration beside the values) | 37,000 tested, 0.28% active; in the data active = inhibition above about 85%; inconclusive = no clear call, values can overlap the other calls; inactive = below about 68%;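 also: human melanocyte line stably carrying TRPM1 promoter luciferase reporter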
# A number is an active result; . = inactive; ? = inconclusive; / = not tested or not shown.
SMILES,NOMO-1 viab,Shh pathway inh,MITF inh
C[C@@H]1CCCCO[C@@H](CN(C)Cc2ccc(C(F)(F)F)cc2)[C@@H](C)CN([C@H](C)CO)C(=O)c2cc(NS(=O)(=O)c3ccccc3)ccc2O1,?,/,.
C[C@@H]1CN([C@@H](C)CO)C(=O)c2cccc(NC(=O)NC3CCCCC3)c2O[C@@H]1CN(C)C(=O)Nc1ccc(C(F)(F)F)cc1,94.5,.,.
C[C@@H]1CN([C@@H](C)CO)C(=O)Cc2cc(NS(=O)(=O)c3ccc(F)cc3)ccc2O[C@@H]1CN(C)Cc1ccc(C(=O)Nc2ccccc2N)cc1,112,/,.
C[C@@H]1CN([C@H](C)CO)C(=O)c2cccc(NC(=O)Nc3ccccc3)c2O[C@@H]1CN(C)Cc1ccc(C(=O)Nc2ccccc2N)cc1,128.3,/,.
CCN1/C(=C\C(=S)Nc2ccccc2)Sc2ccccc21,.,.,.
CCN(CC)C(=S)Oc1ccc(C#N)cc1,.,.,.
COc1cccc(N(CC(=O)Nc2c(C)cc(C)cc2C)S(C)(=O)=O)c1,.,/,.
C[C@@H]1CN([C@@H](C)CO)C(=O)c2cc(NS(=O)(=O)c3cccs3)ccc2O[C@@H]1CN(C)Cc1ccc(C(=O)Nc2ccccc2N)cc1,111.3,/,.
COc1ccc(NC(=O)N(C)C[C@H]2Oc3ccc(NC(=O)Nc4ccc5c(c4)OCO5)cc3CC(=O)N([C@@H](C)CO)C[C@@H]2C)cc1,.,.,.
C[C@@H]1CN([C@H](C)CO)C(=O)c2cccc(NC(=O)Nc3ccccc3)c2O[C@@H]1CN(C)C(=O)Nc1cccc2ccccc12,104.8,.,.
COc1cc(C)c2c(c1)CCC1C2CCC2(C)C(O)CCC12 (stereo not given),91.4,?,.
O=C(NCCO)c1ccc(N2C(=O)c3ccccc3C2=O)cc1,.,.,.
C[C@]12CCC3c4ccc(OS(=O)(=O)O)cc4CCC3C1CCC2=O (stereo not given in full),.,.,.
C[C@H]1CN([C@@H](C)CO)C(=O)c2cc(NC(=O)CCCN(C)C)ccc2O[C@H]1CN(C)Cc1ccc(-c2ccccc2)cc1,.,.,.
Cc1ccc(-n2c(SCC(=O)Nc3sc4c(c3C#N)CCCC4)nnc2-c2ccccc2)cc1,.,/,.
C[C@H](CO)N1C[C@H](C)[C@H](CN(C)Cc2ccc(C(F)(F)F)cc2)Oc2ccc(NC(=O)Nc3ccc4c(c3)OCO4)cc2CC1=O,103.9,.,.
Cc1cc2ncn(CC(O)COc3ccc4cc(Br)ccc4c3)c2cc1C (stereo not given),?,/,.
CNc1cc2ncnc(Nc3cccc(Br)c3)c2cc1N,96.6,.,.
COc1cc2c(cc1O)CCC1C2CC[C@@]2(C)C1CC[C@@H]2O (stereo not given in full),97.4,90.7,.
Cc1onc(-c2ccccc2)c1C(=O)NCCCn1ccnc1,.,/,.
CC(=O)c1cccc(NC(=O)C(C)N2C(=O)c3ccccc3C2=O)c1 (stereo not given),.,/,.
COc1ccc(CN(C)C[C@@H]2Oc3ccc(NC(=O)Nc4ccc(OC)cc4)cc3C(=O)N([C@@H](C)CO)C[C@H]2C)cc1,.,.,.
C[C@@H]1CN([C@@H](C)CO)C(=O)c2cc(NS(=O)(=O)c3ccc(Cl)cc3)ccc2O[C@H]1CN(C)Cc1ccccc1,.,.,.
C[C@H](CO)N1C[C@H](C)[C@@H](CN(C)CC2CCCCC2)Oc2ccc(NC(=O)Nc3ccc(F)cc3)cc2C1=O,.,.,.
Cc1ccnc(SCC(=O)c2cccc([N+](=O)[O-])c2)n1,.,/,.
SMILES,NOMO-1 viab,Shh pathway inh,MITF inh
O=C(NCc1ccccn1)C1CCCN(S(=O)(=O)c2ccc(F)cc2)C1 (stereo not given),.,/,.
C[C@H](CO)N1C[C@H](C)[C@H](CN(C)Cc2ccc(C(F)(F)F)cc2)Oc2ccc(NS(=O)(=O)c3ccccc3)cc2CC1=O,.,.,.
CC1CC[C@@]2(OC1)O[C@H]1CC3C4CC=C5C[C@@H](O[C@@H]6O[C@H](CO)[C@@H](O[C@@H]7O[C@@H](C)[C@H](O)[C@@H](O)[C@H]7O)[C@H](O)[C@H]6O[C@@H]6O[C@@H](C)[C@H](O)[C@@H](O)[C@H]6O)CC[C@]5(C)C4CC[C@]3(C)[C@@]1(O)[C@@H]2C (stereo not given in full),118.7,79.6,.
COc1ccc(C)cc1NC(=O)CSc1nc2ccccc2c(=O)n1-c1ccc(Cl)cc1,.,/,.
C[C@H](CO)N1C[C@H](C)[C@H](CN(C)C(=O)Nc2ccc(F)cc2)Oc2c(NC(=O)Nc3ccc(C(F)(F)F)cc3)cccc2C1=O,102.6,.,.
c1ccc(NC2CCCCC2)nc1,.,.,.
C[C@@H]1CN([C@H](C)CO)C(=O)c2cccc(NC(=O)Nc3ccc(C(F)(F)F)cc3)c2O[C@H]1CN(C)C(=O)Nc1ccc(F)cc1,?,.,.
C[C@@H]1CN([C@H](C)CO)C(=O)c2cccc(NC(=O)CCCCCC(=O)Nc3ccccc3N)c2O[C@@H]1CN(C)Cc1ccncc1,.,/,.
C[C@@H]1CC[C@H](O)/C=C/C(=O)O[C@H](C)CC[C@H](O)/C=C/C(=O)O1,108,.,.
CCN1C(=O)C(=Cc2c(O)n(CC)c(=O)n(CC)c2=O)C(=O)N(CC)C1=O,.,.,.
C[C@@H]1CN([C@H](C)CO)C(=O)Cc2cc(NC(=O)Nc3ccc(C(F)(F)F)cc3)ccc2O[C@@H]1CN(C)S(C)(=O)=O,86.3,.,.
COc1ccccc1CCNC(=O)c1ccoc1C,.,/,.
O=C(CC1Nc2cccc3cccc(c23)NC1=O)Nc1ccc([N+](=O)[O-])cc1 (stereo not given),124.1,/,.
C[C@@H]1CN([C@@H](C)CO)C(=O)c2cccc(NS(=O)(=O)c3ccc(Cl)cc3)c2O[C@@H]1CN(C)Cc1ccc(-c2ccccc2)cc1,115,?,.
C[C@@H]1CN([C@@H](C)CO)C(=O)c2cc(NC(=O)Nc3ccc4c(c3)OCO4)ccc2O[C@@H]1CN(C)Cc1ccc(C(F)(F)F)cc1,90,/,.
C=C1CCC2C(C(=O)O)=COC(O[C@@H]3O[C@H](CO)[C@@H](O)[C@H](O)[C@H]3O)C12 (stereo not given in full),.,.,.
C[C@H](CO)N1C[C@H](C)[C@H](CN(C)Cc2ccc(Cl)c(Cl)c2)Oc2c(NC(=O)Nc3cccc4ccccc34)cccc2C1=O,106.5,.,.
C[C@@H]1CN([C@H](C)CO)C(=O)Cc2cc(NS(=O)(=O)c3ccc(F)cc3)ccc2O[C@H]1CN(C)Cc1ccc(C(=O)O)cc1,.,.,.

# Source: PubChem BioAssay (Broad Institute)
